Test results published in PubChem BioAssay AID485347 (National Center for Advancing Translational Sciences (NCATS), 2010).
The campaign covered roughly 340,000 compounds. About 1,200 (0.35%) were called active.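 How the source made its calls: active means potentiation over 3 SD above the plate norm (cut at about 30% in these data); inactive means the rest.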 Many of the other results were omitted from the sample, so actives are more common in it than they were.

Biological target: D(2) dopamine receptor (Homo sapiens) (UniProt P14416)
Assay: HTS Assay for Positive Allosteric Modulators of the Human D2 Dopamine Receptor: Primary Screen for Potentiators; further: 0% is about no effect
Settings: HEK293 T-REx D2, calcium flux, EC20 dopamine potentiation; at 10 µM; hits give high values
In short: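 Primary screen. Calcium kinetics in induced HEK293 T-REx D2 cells: compound pre-addition 180 s, EC20 dopamine, 180 s more.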

Chain of D(2) dopamine receptor (Homo sapiens) (P14416 whole entry, looked up): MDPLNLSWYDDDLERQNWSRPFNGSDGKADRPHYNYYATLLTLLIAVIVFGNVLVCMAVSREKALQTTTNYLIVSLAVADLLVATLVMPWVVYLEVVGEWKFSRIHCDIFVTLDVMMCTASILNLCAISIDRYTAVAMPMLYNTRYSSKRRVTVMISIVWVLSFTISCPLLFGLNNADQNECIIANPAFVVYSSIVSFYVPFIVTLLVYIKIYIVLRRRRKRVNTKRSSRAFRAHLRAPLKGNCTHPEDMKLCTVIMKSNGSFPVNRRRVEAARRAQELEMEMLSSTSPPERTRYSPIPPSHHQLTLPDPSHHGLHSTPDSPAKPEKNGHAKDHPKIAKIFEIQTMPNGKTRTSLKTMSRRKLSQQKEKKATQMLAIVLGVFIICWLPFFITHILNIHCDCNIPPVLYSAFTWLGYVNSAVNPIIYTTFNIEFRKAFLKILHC

Structure (SMILES)	potentiation
CC(C)(C)NS(=O)(=O)c1ccc(NC(=O)NC2CCCCC2)cc1	38% (active)
CN(Cc1ccccc1)S(=O)(=O)c1ccc(F)c(C(=O)Nc2cccc(Cl)c2Cl)c1	-2.84% (inactive)
CCN(CC(=O)Nc1ccccc1OC)C(=O)Cn1cnc2ccccc2c1=O	11.8% (inactive)
CCOC(=O)N1CCc2c(sc(NCc3cccc(F)c3)c2C(=O)Nc2ccccc2OCC)C1	-0.26% (inactive)
Cc1cc(C)cc(OCC(=O)Nc2c(C(=O)c3ccccc3)oc3ccccc23)c1	-6.36% (inactive)
COc1ccccc1NC(=O)CSC1=Nc2ccccc2C2=NC(CC(=O)NCc3cccs3)C(=O)N12 (configuration not stated)	-7.55% (inactive)
Cc1sc(C2C(C#N)=C(N)N(c3cccc(Cl)c3)C3=C2C(=O)CCC3)cc1CN1CCOCC1 (configuration not stated)	-0.593% (inactive)
Cn1nnnc1SCCNCc1ccc(Cl)c(Cl)c1	-14.4% (inactive)
CCn1c2ccccc2c2cc(NC(=O)COc3ccc(C)cc3C)ccc21	-13% (inactive)
CN(c1ccc(C(=O)NCCC2=CCCCC2)cc1)S(C)(=O)=O	-10.3% (inactive)
CCOC(=O)c1c(C)[nH]c(C)c1S(=O)(=O)N1CCC(C(=O)Nc2ccc(C)c(Cl)c2)CC1	1.42% (inactive)
Cc1cc(F)ccc1NS(=O)(=O)c1ccc(-n2cccn2)cc1	-0.96% (inactive)
Cc1c(NC(=O)CSc2nnc(-c3cccnc3)n2N)c(=O)n(-c2ccccc2)n1C	73.3% (active)
CC(C)(C)NS(=O)(=O)c1ccc(NC(=O)C2CCCO2)cc1 (configuration not stated)	5.45% (inactive)
CCn1c(SCC(=O)N(C)C2CCS(=O)(=O)C2)nnc1-c1cccs1 (configuration not stated)	43.3% (active)
CCCCNC(=O)c1cc(-c2ccc(Cl)c(Cl)c2)on1	-3.44% (inactive)
CC1=NCCN1S(=O)(=O)c1cccc([N+](=O)[O-])c1	12.8% (inactive)
Cc1ccccc1CNC(=O)CCc1cn(Cc2ccccc2C)c2ccccc12	-1.4% (inactive)
CC(c1ccccc1)n1c(NCCCn2ccnc2)nc2c1c(=O)[nH]c(=O)n2C (configuration not stated)	-8.07% (inactive)
CCCCc1nn2c(=O)cc(COC(=O)c3ccccc3NC(=O)C(C)(C)C)nc2s1	9.21% (inactive)
CCOC(=O)c1ccc(NC(=O)CCS(=O)(=O)c2ccc3c(c2)oc(=O)n3C)cc1	-4.33% (inactive)
Cn1c(=O)[nH]c(=O)c2c1nc(N1CCCCCC1)n2CC(=O)c1ccccc1	-3.5% (inactive)
CCOC(=O)N1CCC(c2cc(=O)n(-c3ccccc3)[nH]2)CC1	49.5% (active)

Structure (SMILES)	potentiation
Cc1ccc2c(=O)c(C(=O)c3ccc(F)cc3)cn(CC(=O)NC3CCCCC3)c2n1	-9.33% (inactive)
CCc1nn(CC(=O)Nc2cccc(C)c2C)c(=O)c2cc3sccc3n12	8.71% (inactive)
CCOc1ccc(-n2c(SCC(=O)NCc3ccccc3)nc3n[nH]c(C)c3c2=N)cc1	-3.4% (inactive)
CCOc1ccc(CNCc2c(C(=O)O)c(C)n(Cc3cccc(OC)c3)c2C)cc1OC	-3.84% (inactive)
Cc1c(NC(=O)Nc2ccccc2Cl)sc(=S)n1C	37% (active)
Nc1nonc1-n1nnc(C(=O)N/N=C/C2CCCCC2)c1-c1ccccc1	38.6% (active)
CCOC(=O)Cc1csc(NC(=O)CSc2ccc(Br)cc2)n1	-0.963% (inactive)
COCCCNC(=S)NNC(=O)C(O)(c1ccccc1)c1ccccc1	-5.53% (inactive)
Cc1ccc(O)c(NC(=O)CCS(=O)(=O)c2nc(-c3ccc4c(c3)OCO4)cc(C(F)(F)F)n2)c1	5.96% (inactive)
CC(=O)Nc1cccc(C(=O)OCC(=O)Nc2nnc(-c3ccccc3)o2)c1	4.87% (inactive)
CCn1c(SCC(=O)c2ccc(Cl)s2)nnc1-c1cccs1	5.97% (inactive)
CCN1CCN(c2ccc(NC(=O)c3cnccn3)cc2)CC1	-0.266% (inactive)
CCOc1ccc(NC(=S)N2CCCCCC2)cc1	30.1% (active)
Cc1cccc(NC(=O)C2CCN(S(=O)(=O)c3c(C)noc3/C=C/c3ccco3)CC2)c1	2.71% (inactive)
C=CCn1c(-c2ccc(Cl)cc2)ccc(C#N)c1=O	40.5% (active)
Clc1ccc(CSc2nncn3c2cc2occc23)cc1	0.301% (inactive)
Cc1ccc(C)c(NC(=O)c2ccc3nccnc3c2)c1	10.6% (inactive)
O=C(Nc1ccc(S(=O)(=O)N2CCCCC2)cc1)c1cnccn1	30.4% (active)
Cc1ccc(CNC(=O)C2CC(=O)N(C3CCCCCCC3)C2)cc1 (configuration not stated)	7.03% (inactive)
COc1cccc(C(c2c(O)cc(C)n(Cc3ccco3)c2=O)N2CCN(c3ccccc3)CC2)c1 (configuration not stated)	-2.97% (inactive)
Cc1ccc(SCCSc2ncccn2)cc1	-3.01% (inactive)
O=C(CCn1c(=O)c2ccccc2n(Cc2ccc(Cl)cc2)c1=O)NCc1ccc2c(c1)OCO2	-11.6% (inactive)
C=CCN1C(=O)C2(OCCCO2)c2cccc(Cl)c21	9.19% (inactive)

Structure (SMILES)	potentiation
CCN1CCN(C(c2ccc(C)cc2)c2c(O)cc(C)n(Cc3ccco3)c2=O)CC1 (configuration not stated)	6.89% (inactive)
COC(=O)COc1ccc(S(=O)(=O)N2CCOCC2)cc1	-3.49% (inactive)
CCc1ccc(NC(=O)CCNS(=O)(=O)c2cccs2)cc1	13.5% (inactive)
NS(=O)(=O)c1cccc(NC(=O)CC23CC4CC(CC(Br)(C4)C2)C3)c1	38.8% (active)
CCCC(C)n1[nH]c(=O)c2c(C)cc(C)nc21 (configuration not stated)	33% (active)
CC(C)c1ccc(C(=O)NCCCc2ccccc2)cc1	-14.7% (inactive)
Cc1c(NC(=O)CSc2nnnn2-c2ccc(C(=O)O)cc2)c(=O)n(-c2ccccc2)n1C	-3.5% (inactive)
Cc1[nH]c2ccccc2c1C(=O)COC(=O)c1c(-c2ccccc2)noc1C	8.38% (inactive)
O=C1/C(=C/c2cccs2)CCc2ccccc21	1.15% (inactive)
CCN1CCc2nc3sc(C(=O)Nc4ccccc4OC(F)(F)F)c(N)c3cc2C1	3.95% (inactive)
CCOC(=O)C1CCN(c2ncnc3c2c(-c2ccccc2)cn3-c2cccc(C)c2)CC1	-2.84% (inactive)
CCCCOc1ccc(CN2C(=O)C(=O)c3cc(Br)cc(C)c32)cc1OC	21.8% (inactive)
O=C(Nc1ccc(Br)cc1)c1cc2nc(-c3ccccc3)cc(-c3ccccc3)n2n1	-4.38% (inactive)
O=C(NCCCN1CCN(c2cccc(Cl)c2)CC1)c1nnc(Cc2ccc(F)cc2Cl)o1	-20.3% (inactive)
Cc1ccc(-c2nn(CCC(=O)Nc3ccc(Cl)c(Cl)c3)c(=O)c3ccccc23)cc1	-14.9% (inactive)
O=C(CC1(O)C(=O)N(CN2CCOCC2)c2ccccc21)c1ccccc1 (configuration not stated)	-7.42% (inactive)
COc1ccc(S(=O)(=O)N2CCC(C(=O)NCc3ccco3)CC2)cc1C	6.74% (inactive)
O=C(COC(=O)c1ccc(O)cc1O)NNC(=O)c1cccs1	-6.83% (inactive)
Cc1ccc(NC(=O)Cc2ccc(NC(=O)N3CCCCc4ccccc43)cc2)cc1	-2.54% (inactive)
COc1ccccc1NC(=O)c1oc2ccccc2c1NC(=O)C(C)C	-4.17% (inactive)
Cc1n[nH]c(=O)nc1N/N=C/c1cccs1	36.2% (active)
